Molecules are shown by their SMILES. Calls of active or inactive are those of the source. How the source made its calls: active means hit-call score of the fitted dose curve at least 0.9, where 1 is the maximum; inactive means score below 0.9.

Results on 40 compounds are retold here after PubChem BioAssay (EPA / NIEHS).

The nature of this assay: ATG_PBREM_CIS: Attagene CIS-FACTORIAL HepG2 Assay for human Phenobarbital-responsive Enhancer Module (PBREM) (AID 2282955). The conditions noted are these: HepG2 PBREM cis-reporter, Attagene multiplexed transcription; actives raise or lower the signal. The procedure: ATG_CIS is a cell-based, multiplexed-readout assay that uses HepG2, a human liver cell line, with measurements taken at 24 hours after chemical dosing in a 24-well plate.ATG_PBREM_CIS is one of 52 assay component(s) measured or calculated from the ATG_CIS assay. It is designed to make measurements of mRNA induction, a form of inducible reporter, as detected with fluorescence intensity signals by Reverse transcription polymerase chain reaction (RT-PCR) and Capillary electrophoresis technology.Data from the assay component ATG_PBREM_CIS was analyzed into 1 assay endpoint. This assay endpoint, ATG_PBREM_CIS, was analyzed with bidirectional fitting relative to DMSO as the negative control and baseline of activity. Using a type of inducible reporter, measures of mRNA for gain or loss-of-signal activity can be used to understand the reporter gene at the transcription factor-level as they relate to the gene NR1I3. Furthermore, this assay endpoint can be referred to as a primary readout, because this assay has produced multiple assay endpoints where this one serves a reporter gene function. To generalize the intended target to other relatable targets, this assay endpoint is annotated to the nuclear receptor intended target family, where the subfamily is non-steroidal.
Human liver HepG2 cells are transiently transfected with multiple reporter transcription units (MRTUs) in 6-well plates using FuGene 6 reagent (Roche; 3 ml FuGene/1 mg DNA). The MRTU constructs are regulated by a cis-regulating element (promoter). […] A major difference between the CIS and TRANS system is that in CIS activities of endogenous TFs are measured, whereas the TRANS assay evaluates changes in activities of exogenous, chimeric NR-Gal4 proteins. […] At the end of 24 hour incubation, total RNA was isolated using TriZol reagent (Invitrogen). The isolated RNA is then reverse-transcribed using oligo(dT) primer and Mo-MLV reverse transcriptase (Invitrogen) with DNAse I (Ambion) treatment for 30 min. The one-tenth of the produced cDNA was amplified by PCR using Taq DNA polymerase (Invitrogen) and two reporter sequence-specific primers. The PCR products were fluorescently labeled by primer extension with 6-arboxyfluorescein (6-FAM) 5'-labeled reporter sequence-specific primer (2 min at 95 C, 20 s at 68 C and 10 min at 72 C) and these products were digested with 5U of HpaI (New England Biolabs) for 2h at 37 C. The fragments were purified using Qiaquick PCR columns (Qiagen), analyzed on an ABI 3130xL genetic analyzer (Applied Biosystems) with peak positions identified by using a set of X-rhodamine (ROX)-labeled MapMarker1000 molecular weight standards (BioVentures). The raw capillary electrophoresis data was processed using Attagraph software (Attagene).
Consider `C=CC(=O)OCC(O)COc1ccccc1` (stereo not given), for which the outcome was inactive.

On to `O=C1NC(=O)c2ccccc21`, for which the outcome was inactive.

As to `CCCCCCCCCCN`, the outcome was inactive.

Consider `CCCCCCCCCCC(CO)CCCCCCCC` (stereo not given), for which the result was inactive. The same measure, in the same setting: in the case of `CC(C)c1cccc(O)c1` it was “inactive”; in that of `CC(O)C(C)O` (stereo not given), “inactive”; in that of `N#Cc1nc(Cl)c(Cl)c(Cl)c1Cl`, “inactive”. Same read-out and setting: in the case of `O=C1c2ccccc2C(=O)N1SC1CCCCC1` it was “inactive”.

On to `Cc1cc(C2(c3cc(C)c(O)cc3C)OS(=O)(=O)c3ccccc32)c(C)cc1O`, for which the outcome was inactive. On the same count and under the same terms, next, `COC(=O)OC`: “inactive”; `CCCC1CCC(=O)O1` (stereo not given): “inactive”. The same measure, in the same setting: next, `CCCCCCCCCOC(C)=O`: “inactive”. Still for that read-out and setting: next, `C=CCOC(=O)CCC1CCCCC1`: “inactive”. `CC(C)=CCC[C@](C)(O)[C@@H]1CC=C(C)CC1`: the outcome was inactive. For the compound `CSc1nnc(C(C)(C)C)c(=O)[nH]1`, the result was inactive.

Turning to `CC(=O)c1c(C)cc(C(C)(C)C)cc1C`, the outcome was inactive. Regarding `O=C(O)c1ccc(C(=O)O)cc1`, the result was inactive. On the same count and under the same terms, in the case of `CN(C)c1ccc(O)c2c1C[C@H]1C[C@H]3[C@H](N(C)C)C(=O)C(C(N)=O)=C(O)[C@@]3(O)C(=O)C1=C2O` it was “inactive”; in that of `CCCCCCC#CC(=O)OC`, “inactive”. The same measure, in the same setting: in the case of `CO[Si](CCCn1c(=O)n(CCC[Si](OC)(OC)OC)c(=O)n(CCC[Si](OC)(OC)OC)c1=O)(OC)OC` it was “inactive”; in that of `CC1(CO)CN(c2ccccc2)NC1=O` (stereo not given), “inactive”; in that of `CNC(=O)Oc1ccc2c(c1)[C@]1(C)CCN(C)[C@@H]1N2C`, “inactive”.

Regarding `CC(CCO)CCCC(C)(C)O` (stereo not given), the result was inactive. On the same count and under the same terms, next, `CCN(CC)CCOC(=O)c1ccc(N)cc1`: “inactive”; `CCCCC(CC)COC(=O)/C=C\C(=O)OCC(CC)CCCC` (stereo not given): “inactive”. Regarding `C[Si](O[Si](C)(C)C)O[Si](C)(C)C`, the result was inactive. For the compound `CC1(C)C(=O)N(Br)C(=O)N1Cl`, the result was inactive.

On to `CC(C=O)Cc1ccc(C(C)C)cc1` (stereo not given), for which the result was inactive.

As to `CC(C)(COC(=O)c1ccccc1)COC(=O)c1ccccc1`, the result was inactive. Still for that read-out and setting: next, `CCCCc1ccc(N)cc1`: “inactive”.

On to `CC(=O)C(C)=O`, for which the result was inactive.

As for `CC(C)c1ccc(C(C)C)cc1`, the outcome was inactive.

Turning to `Nc1cccc(S(=O)(=O)c2cccc(N)c2)c1`, the outcome was inactive. On the same count and under the same terms, in the case of `COCCCOc1ccnc(CS(=O)c2nc3ccccc3[nH]2)c1C` (stereo not given) it was “inactive”; in that of `CC1=CCC2C(C1)C2(C)C` (stereo not given), “inactive”. What is called AC50 is the concentration at which the activity in the assay is half-maximal. Consider `CCCCCCCCCCCCCCCC(=O)OC[C@H](O)[C@H]1OC(=O)C(O)=C1O`, for which the AC50 is 71.7 µM (active).

As for `CC1COc2ccccc2N1C(=O)C(Cl)Cl` (stereo not given), the result was inactive. For `O=C(O)CCCCCCCCCCC(=O)O`, the result was inactive. For `Cc1ccc(O)c(C(C)(C)C)c1`, the result was inactive. Still for that read-out and setting: in the case of `CC(C)(CO)[N+](=O)[O-]` it was “inactive”.
